2 compounds from PubChem BioAssay AID2284196 (EPA ToxCast) can be followed below.

SMILES strings stand for the structures. The source made the active and inactive calls. Rule for the calls: active = hit-call score of the fitted dose curve at least 0.9, where 1 is the maximum; inactive = score below 0.9.

The AC50 is the concentration at which the activity in the assay is half-maximal.

Sequence of human Peripheral-type Benzodiazepine Receptor (PBR/TSPO) Antagonism, TSPO (gene 706) (P30536 whole entry, looked up): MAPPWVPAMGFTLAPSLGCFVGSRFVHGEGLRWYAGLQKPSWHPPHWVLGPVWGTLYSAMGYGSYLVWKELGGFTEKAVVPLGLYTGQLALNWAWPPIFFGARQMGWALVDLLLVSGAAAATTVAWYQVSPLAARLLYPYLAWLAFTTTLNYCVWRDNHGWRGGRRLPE

For this assay, the target named is human Peripheral-type Benzodiazepine Receptor (PBR/TSPO) Antagonism, TSPO (gene 706) (UniProt P30536). Put plainly: ERF_FR_MP_hTSPO: Eurofins (ERF) Radioligand Binding LeadHunter Assay for human Peripheral-type Benzodiazepine Receptor (PBR/TSPO) Antagonism. As to the method:
ERF_FR_MP_hTSPO is a biochemical, single-readout assay that uses extracted gene-proteins in a cell-free assay. Measurements were taken 0.25 hour after chemical dosing in a 96-well plate. See PBR Human Binding (Antagonist Radioligand) Assay, Cerep.ERF_FR_MP_hTSPO is an assay component calculated from the ERF_FR_MP_hTSPO assay. It is designed to measure radioligand binding using a type of binding reporter as detected by scintillation counting with radiometry technology.Data from the assay component ERF_FR_MP_hTSPO was analyzed at the assay endpoint, ERF_FR_MP_hTSPO, in the positive analysis fitting direction relative to DMSO as the negative control and baseline of activity. Using a type of binding reporter, loss-of-signal activity can be used to understand changes in binding as they relate to gene TSPO. To generalize the intended target to other relatable targets, this assay endpoint is annotated to the membrane protein intended target family, where the subfamily is mitochondrial associated translocator protein.
Human glioblastoma U118MG cells are used to prepare peripheral benzodiazepine receptor in modified Tris-HCl buffer pH 7.4. A 100 ug aliquot is incubated with 0.2 nM [3H] PK-11195 for 15 minutes at room temprature. Non-specific binding is estimated in the presence of 10 uM PK-11195. Membranes are filtered and washed, the filters are then counted to determine [3H] […]
Regarding `O=C(/C=C/c1ccc(O)cc1)CC(=O)/C=C/c1ccc(O)cc1`, the AC50 is 891 nM (active).
`COc1cc(CCC(=O)CC(=O)CCc2ccc(O)c(OC)c2)ccc1O`: the result was inactive.
